These results are taken from PubChem BioAssay (NCI).

Test systems include SK-MEL-2 melanoma; EKVX NSCLC; SN12C renal; UO-31 renal; TK-10 renal; ACHN renal; A498 renal; CCRF-CEM leukemia; MOLT-4 leukemia; SR leukemia; OVCAR-8 ovarian; OVCAR-5 ovarian; SK-OV-3 ovarian; IGROV1 ovarian; OVCAR-3 ovarian; HS 578T breast; NCI/ADR-RES ovarian; RPMI-8226 leukemia; OVCAR-4 ovarian.
Assay in all cases: NCI-60 one-dose screen, 48 h (100 = growth as untreated, 0 = no growth, -100 = all killed)
Details in all cases: 10 µM unless noted

The panel holds about 83,000 compounds, 20% with a hit somewhere; the sample as a whole holds those more often.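 Assay: single dose, 48 h. Readout: percent growth (0 = no net growth; negative = cell death). Active: <10.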 Unmarked numbers belong to inactive results. The source made the active and inactive calls.

With `Clc1ccc(-c2nc(NCCc3ccccc3)nc3c(NCCc4ccccc4)cnn23)cc1`, the growth was 79.6% with SK-MEL-2 melanoma; 79.5% with EKVX NSCLC; 80.7% in the assay on SN12C renal; 86.7% in the assay on UO-31 renal; 60.1% in the assay with TK-10 renal; 98.7% with ACHN renal. Moreover, the growth with A498 renal was 71.4%; in the assay with CCRF-CEM leukemia, 82.6%; with MOLT-4 leukemia it was 89.1%; with SR leukemia, 72%; in the assay on OVCAR-8 ovarian, 47.5%; in the assay on OVCAR-5 ovarian, 91.2%. Also, the growth is 75.8% with SK-OV-3 ovarian; 71.5% with IGROV1 ovarian; 48.9% in the assay with OVCAR-3 ovarian; 76.6% with HS 578T breast; 74.5% in the assay with NCI/ADR-RES ovarian.

Take `CCCCCOC(=O)c1ccc(NC(=O)CNCC(C)C)cc1`: the growth in the assay on SK-MEL-2 melanoma is 103%; in the assay with EKVX NSCLC it was 90.8%; with SN12C renal, 94%; in the assay on UO-31 renal, 66.5%; in the assay on TK-10 renal, 98.5%; in the assay with A498 renal it was 71.8%. For the same compound, the growth in the assay on CCRF-CEM leukemia is 74.3%; with MOLT-4 leukemia, 86.5%; in the assay on SR leukemia, 82.2%; in the assay with RPMI-8226 leukemia, 73.1%; in the assay on OVCAR-8 ovarian it was 96.1%; with OVCAR-5 ovarian, 98.9%. The growth is 101% in the assay with OVCAR-4 ovarian; 95.4% in the assay with SK-OV-3 ovarian; 93.4% with IGROV1 ovarian; 101% in the assay on OVCAR-3 ovarian; 101% with NCI/ADR-RES ovarian.

`CCCNCC(=O)Nc1ccc(C(=O)OC(C)(C)CC)cc1`: the growth with SK-MEL-2 melanoma was 95.6%; in the assay with EKVX NSCLC, 98.1%; in the assay with SN12C renal, 105%; in the assay with UO-31 renal, 86.3%; with TK-10 renal it was 93%; in the assay on A498 renal, 108%. In addition, the growth is 89.7% with MOLT-4 leukemia; 90.6% with SR leukemia; 99.8% in the assay with RPMI-8226 leukemia; 104% in the assay with OVCAR-8 ovarian; 111% with OVCAR-5 ovarian; 118% with OVCAR-4 ovarian. The growth with SK-OV-3 ovarian was 105%; with IGROV1 ovarian, 99.5%; in the assay on OVCAR-3 ovarian, 102%; in the assay with HS 578T breast it was 105%; with NCI/ADR-RES ovarian, 105%.

As to `C=C1C(=O)O[C@H]2[C@H]1CC/C(C(=O)NCCCCCCCCNC(=O)/C1=C/CC[C@@]3(C)O[C@H]3[C@H]3OC(=O)C(=C)[C@@H]3CC1)=C\CC[C@@]1(C)O[C@@H]21`, the growth was 80.1% in the assay on SK-MEL-2 melanoma; 97.2% with EKVX NSCLC; 76.2% in the assay with SN12C renal; 80.8% in the assay with UO-31 renal; 64.4% with TK-10 renal; 107% in the assay with A498 renal. Also, the growth in the assay on CCRF-CEM leukemia is 4.79% (active); in the assay with MOLT-4 leukemia it was 15.2%; with SR leukemia, 20.2%; with RPMI-8226 leukemia, 33.6%; with OVCAR-8 ovarian, 93.4%; with OVCAR-5 ovarian it was 97.1%. Further, the growth with SK-OV-3 ovarian was 93.5%; in the assay on IGROV1 ovarian, 63.3%; in the assay on OVCAR-3 ovarian, 33.1%; in the assay on HS 578T breast, 90.5%; in the assay on NCI/ADR-RES ovarian it was 103%.

Take `CC(c1ccc(-n2cccn2)cc1)c1cnc(N2CCc3ccc(C(N)=O)cc3C2)s1` (centres undefined): the growth in the assay on SK-MEL-2 melanoma is 51.7%; with EKVX NSCLC, 54.3%; with SN12C renal, 86.9%; in the assay on UO-31 renal, 51.8%; in the assay on TK-10 renal, 68.6%; in the assay on A498 renal, 81%. Besides, the growth was 33.4% with CCRF-CEM leukemia; 8.64% (active) in the assay with MOLT-4 leukemia; 53.5% in the assay on SR leukemia; 34.5% in the assay on RPMI-8226 leukemia; 34.9% in the assay on OVCAR-8 ovarian; 92.8% in the assay with OVCAR-5 ovarian. Besides, the growth is 42% in the assay on OVCAR-4 ovarian; 68.6% in the assay on SK-OV-3 ovarian; 79.8% in the assay with IGROV1 ovarian; 71.5% in the assay on OVCAR-3 ovarian; 100% in the assay with HS 578T breast; 32.1% in the assay with NCI/ADR-RES ovarian.

In the case of `CCOC(=O)c1c(C)[nH]c(C(=O)CCC(=O)OC)c1C`, the growth is 83.1% with SK-MEL-2 melanoma; 95.2% with EKVX NSCLC; 110% in the assay on SN12C renal; 92.7% in the assay on UO-31 renal; 84.3% with TK-10 renal; 119% in the assay on A498 renal. For the same compound, the growth with CCRF-CEM leukemia was 92.8%; in the assay on MOLT-4 leukemia, 93%; with SR leukemia, 92.5%; in the assay with RPMI-8226 leukemia it was 95.8%; in the assay on OVCAR-8 ovarian, 103%; with OVCAR-5 ovarian, 100%. The growth with OVCAR-4 ovarian is 107%; in the assay on SK-OV-3 ovarian, 101%; with IGROV1 ovarian it was 104%; with OVCAR-3 ovarian, 105%; in the assay on HS 578T breast, 124%; in the assay with NCI/ADR-RES ovarian it was 97.9%.

In the case of `N=C(N)c1ccc(-c2ccc(-c3ccc(Cl)cc3Cl)o2)cc1`, the growth with SK-MEL-2 melanoma was 105%; in the assay with EKVX NSCLC it was 58.5%; in the assay with SN12C renal it was -78.3% (active); in the assay with UO-31 renal, -83.8% (active); in the assay on TK-10 renal it was 30.5%; with ACHN renal, -89% (active). Besides, the growth was 0.678% (active) with CCRF-CEM leukemia; 2.97% (active) in the assay with SR leukemia; -23.5% (active) in the assay on OVCAR-8 ovarian; 16% in the assay with OVCAR-5 ovarian; -38.1% (active) with OVCAR-4 ovarian; -76.6% (active) in the assay on IGROV1 ovarian. Further, the growth with OVCAR-3 ovarian was -40.2% (active); with HS 578T breast, 29.7%; in the assay on NCI/ADR-RES ovarian, -46.8% (active).

Take `C=CCN1C(=O)[C@]2(SC1=S)[C@H](c1cccc(Cl)c1)CN(C)[C@]21C(=O)NC2C=CC(Cl)=C[C@H]21` (some centres undefined): the growth with SK-MEL-2 melanoma is 44.2%; in the assay on EKVX NSCLC, 38.4%; in the assay on SN12C renal, -53.6% (active); in the assay on UO-31 renal it was -41.2% (active); with TK-10 renal, 70.9%; in the assay with A498 renal it was 76.8%. Also, the growth in the assay on CCRF-CEM leukemia is 4.67% (active); in the assay with MOLT-4 leukemia, -17.7% (active); with SR leukemia, -22.6% (active); in the assay on RPMI-8226 leukemia, -5.81% (active); with OVCAR-8 ovarian, 56%; in the assay with OVCAR-5 ovarian, 80.5%. The growth in the assay on OVCAR-4 ovarian is 49.4%; with SK-OV-3 ovarian it was 58%; in the assay on IGROV1 ovarian, 48.3%; with OVCAR-3 ovarian, 38.4%; with HS 578T breast, 56%; in the assay with NCI/ADR-RES ovarian, 38.7%.

Regarding `CCC(C)NCc1ccccc1` (centres undefined), the growth in the assay with SK-MEL-2 melanoma was 92.6%; with EKVX NSCLC, 103%; in the assay on SN12C renal, 100%; in the assay with UO-31 renal it was 88%; in the assay on TK-10 renal, 96.9%; in the assay with A498 renal, 88.8%. Further, the growth in the assay on CCRF-CEM leukemia was 83.4%; with MOLT-4 leukemia it was 93.5%; with SR leukemia it was 104%; in the assay with RPMI-8226 leukemia, 95.7%; in the assay on OVCAR-5 ovarian, 114%; in the assay with OVCAR-4 ovarian it was 109%. Moreover, the growth was 101% in the assay on SK-OV-3 ovarian; 109% in the assay on IGROV1 ovarian; 104% in the assay with OVCAR-3 ovarian; 105% in the assay on HS 578T breast; 98.1% in the assay with NCI/ADR-RES ovarian.
